Assay results published in PubChem BioAssay (NCATS).
Results filed as inconclusive are left out. The source made the active and inactive calls. Calls follow the shape of the dose curve; as a rule, active = well fitted curve in the direction sought with a large enough effect; inconclusive = small, poorly fitted or top-dose-only effect, or another doubt; inactive = no such curve, though single readings can be large; an effect the other way counts as inactive or inconclusive.

Key:
[1] = system: AS120; test: qHTS profiling for inhibitors of Plasmodium falciparum proliferation (AID 504749); conditions: P. falciparum in erythrocytes, SYBR Green DNA, 72 h; series mostly up to 28.7 µM
In short: (§1)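 Readout was DNA-dye fluorescence from lysed cultures, ex 485/em 535 nm. Parasitized red cells had grown 72 h with compound; data scaled between 0.29 uM artemisinin and DMSO wells and corrected using vehicle-only plates.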

[2] = system: ATS189; test: as above; conditions: P. falciparum in erythrocytes, SYBR Green DNA, 72 h; series mostly up to 12.8 µM
In short: as §1

[3] = system: ATS95; test: as above; conditions: P. falciparum in erythrocytes, SYBR Green DNA, 72 h; series mostly up to 12.8 µM
In short: as §1

[4] = system: CP185; test: as above; conditions: P. falciparum in erythrocytes, SYBR Green DNA, 72 h; series mostly up to 12.8 µM
In short: as §1

[5] = system: CP194; test: as above; conditions: P. falciparum in erythrocytes, SYBR Green DNA, 72 h; series mostly up to 12.8 µM
In short: as §1

[6] = system: CP203; test: as above; conditions: P. falciparum in erythrocytes, SYBR Green DNA, 72 h; series mostly up to 12.8 µM
In short: as §1

[7] = system: CP237; test: as above; conditions: P. falciparum in erythrocytes, SYBR Green DNA, 72 h; series mostly up to 12.8 µM
In short: as §1

[8] = system: CP238; test: as above; conditions: P. falciparum in erythrocytes, SYBR Green DNA, 72 h; series mostly up to 12.8 µM
In short: as §1

[9] = system: CP247; test: as above; conditions: P. falciparum in erythrocytes, SYBR Green DNA, 72 h; series mostly up to 12.8 µM
In short: as §1

[10] = system: CP265; test: as above; conditions: P. falciparum in erythrocytes, SYBR Green DNA, 72 h; series mostly up to 12.8 µM
In short: as §1

[11] = system: CP291; test: as above; conditions: P. falciparum in erythrocytes, SYBR Green DNA, 72 h; series mostly up to 12.8 µM
In short: as §1

[12] = system: CP305; test: as above; conditions: P. falciparum in erythrocytes, SYBR Green DNA, 72 h; series mostly up to 12.8 µM
In short: as §1

[13] = system: CP335; test: as above; conditions: P. falciparum in erythrocytes, SYBR Green DNA, 72 h; series mostly up to 12.8 µM
In short: as §1

[14] = system: DIV30; test: as above; conditions: P. falciparum in erythrocytes, SYBR Green DNA, 72 h; series mostly up to 12.8 µM
In short: as §1

[15] = system: GB4; test: as above; conditions: P. falciparum in erythrocytes, SYBR Green DNA, 72 h; series mostly up to 12.8 µM
In short: as §1

[16] = system: P94_40; test: as above; conditions: P. falciparum in erythrocytes, SYBR Green DNA, 72 h; series mostly up to 12.8 µM
In short: as §1

[17] = system: PC26; test: as above; conditions: P. falciparum in erythrocytes, SYBR Green DNA, 72 h; series mostly up to 12.8 µM
In short: as §1

[18] = system: TAB109; test: as above; conditions: P. falciparum in erythrocytes, SYBR Green DNA, 72 h; series mostly up to 12.8 µM
In short: as §1

[19] = system: TAB113; test: as above; conditions: P. falciparum in erythrocytes, SYBR Green DNA, 72 h; series mostly up to 12.8 µM
In short: as §1

[20] = Cell Viability - LYMP1-002 - Assay at 40 hr (AID 994)
In short: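 Viability in the human lymphoblastoid line was measured as intracellular ATP via CellTiter-Glo after 40 hr compound exposure. Tetraoctylammonium bromide served as positive control.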

Measured: Potency
Also: nearly all actives have a fitted effect of over 60% in size.

C[C@@H]1CCC[C@H](C)N1NC(=O)c1ccc(Cl)c(S(N)(=O)=O)c1
inactive: [1] | [2] | [3] | [4] | [5] | [6] | [7] | [8] | [9] | [10] | [11] | [12] | [13] | [14] | [15] | [16] | [17] | [18] | [19]

C=C(C)[C@H]1CC=C(C)C(=O)C1
inactive: [20]

C=CC(C)(O)CCC=C(C)C (stereo unspecified)
inactive: [20]

COS(C)(=O)=O
inactive: [20]

Cc1occc(=O)c1O
inactive: [20]

CC1=CC(=O)CC(C)(C)C1(O)/C=C/C(C)=C\C(=O)O (stereo unspecified)
inactive: [20]

CN1[C@@H]2CC[C@H]1CC(OC(=O)[C@@H](O)c1ccccc1)C2 (stereo partly specified)
inactive: [1] | [2] | [3] | [4] | [5] | [6] | [7] | [8] | [9] | [10] | [11] | [12] | [13] | [14] | [15] | [16] | [17] | [18] | [19]

CN1CCCC[C@@H]1CCN1c2ccccc2Sc2ccc(S(C)=O)cc21 (stereo partly specified)
inactive: [1] | [2] | [3] | [4] | [5] | [6] | [7] | [8] | [9] | [10] | [11] | [12] | [13] | [14] | [15] | [16] | [17] | [18] | [19]

CC[C@@]12CCCN3CCc4c(n(c5ccccc45)C(=O)C1)[C@H]32
inactive: [1] | [2] | [3] | [4] | [5] | [6] | [7] | [8] | [9] | [10] | [11] | [12] | [13] | [14] | [15] | [16] | [17] | [18] | [19]
